In the library only some 18% were active in any assay of this set; here they are far more common.
IL-1B inflam inh: qHTS for Inhibitors of Inflammasome Signaling: IL-1-beta AlphaLISA Primary Screen; THP-1 LPS/ATP IL-1B secretion, AlphaLISA, 16 h; stronger effect = lower value; activity change, % at 57.5 µM; actives 4.7% (n = 360,000); AID 743279, 2014; in the data active = activity change below about -50%; inconclusive = mostly about -30% to -49%
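Secreted IL-1B measured by AlphaLISA bead assay after 16 h compound exposure of THP-1 cells; compounds (final up to 57.5 uM) added 1 h before LPS (250 ng/mL) and ATP (1.25 mM) stimulation; lower signal means less secretion.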
RORgamma inh: qHTS for inhibitors of ROR gamma transcriptional activity. actives 5.4% (n = 310,000). Nuclear receptor ROR-gamma (Mus musculus), P51450. Potency, µM (top dose mostly 53.6 µM), inactives show at the top dose activity change, negative = inhibition, usual class: inhibitors. Drosophila S2 Gal4-RORgamma UAS-luciferase reporter, 20 h; also: potency is read from the fitted curve at half-maximal effect; nearly all actives have a fitted effect of over 60% in size
Target sequence (P51450 whole entry, looked up, the tested form may be a part): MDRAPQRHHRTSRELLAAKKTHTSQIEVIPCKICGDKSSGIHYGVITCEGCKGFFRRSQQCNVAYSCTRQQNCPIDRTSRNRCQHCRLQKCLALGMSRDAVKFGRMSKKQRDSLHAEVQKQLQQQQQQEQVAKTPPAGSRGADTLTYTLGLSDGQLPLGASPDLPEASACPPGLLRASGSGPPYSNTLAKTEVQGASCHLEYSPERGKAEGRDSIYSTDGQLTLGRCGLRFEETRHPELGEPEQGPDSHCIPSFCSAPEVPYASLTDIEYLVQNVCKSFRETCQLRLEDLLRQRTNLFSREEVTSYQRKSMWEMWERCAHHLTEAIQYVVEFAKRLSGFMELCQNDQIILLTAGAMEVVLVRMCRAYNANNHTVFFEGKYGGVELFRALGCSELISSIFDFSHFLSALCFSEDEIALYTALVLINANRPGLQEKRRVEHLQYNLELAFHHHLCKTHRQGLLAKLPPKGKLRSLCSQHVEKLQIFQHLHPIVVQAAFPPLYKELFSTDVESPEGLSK
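Stable Schneider cell line, Gal4 DNA-binding domain fused to ROR gamma, UAS-luciferase. Cmpd 1 hr RT → CuSO4 700 uM final → 20 hr RT → luciferase reagent 10 min → luminescence.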
TDP1 cell noCPT: qHTS for Inhibitors of human tyrosyl-DNA phosphodiesterase 1 (TDP1): qHTS in cells in absence of CPT. DT40 Tdp1-/- hTDP1 cells, no CPT, ATP luminescence, 48 h. Potency, µM (series often up to 46.2 µM), without a hit: at the highest dose activity change, negative = growth inhibition, usual class: inhibitors. actives 15% (n = 420,000); also: potency is read from the fitted curve at half-maximal effect; nearly all actives have a fitted effect of over 55% in size
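Growth kinetics read by CellTiter-Glo luminescence after ≥48 hr at 37 °C. Cells: DT40 Tdp1-/- stably carrying human TDP1, 400 per well, compound exposure in the absence of CPT (DMSO vehicle).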
LDHA inh: qHTS assay for inhibitors of human lactate dehydrogenase; purified LDHA, NADH/diaphorase-resazurin fluorescence; stronger effect = lower value; L-lactate dehydrogenase A chain (Homo sapiens), P00338; activity change, % (values are at about 110 or 230 µM); actives 0.15% (n = 480,000); in the data active = activity change below about -30%; inconclusive = mostly about -25% to -30%;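 also: plate controls were DMSO wells for no effect and wells without enzyme for full effect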
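Remaining NADH was detected by diaphorase (0.133 mg/mL) converting 37 µM resazurin to fluorescent resorufin, read at 0 and 20 minutes. The preceding 5-minute room-temperature reaction used 2 nM LDHA, 0.2 mM sodium pyruvate and 0.06 mM NADH at pH 7.4.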
DT40 TDP1 CPT: qHTS for Inhibitors of human tyrosyl-DNA phosphodiesterase 1 (TDP1): qHTS in cells in presence of CPT. actives 12% (n = 420,000). Potency, µM (titrated, usually from 46.2 µM), inactives show at the highest dose activity change, negative = growth inhibition, usual class: inhibitors. chicken DT40 Tdp1-/-;hTDP1 cells + 20 nM CPT, ATP luminescence, 48 h; also: potency is read from the fitted curve at half-maximal effect; nearly all actives have a fitted effect of over 55% in size
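Cell growth measured by CellTiter-Glo luminescence after a minimum 48 h, 37 C compound exposure with 20 nM CPT in Tdp1-knockout DT40 cells stably expressing hTDP1, seeded 400/well; qHTS titration format.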
Gal4-VP16 FLuc: VP16 counterscreen qHTS for inhibitors of ROR gamma transcriptional activity | Potency, µM (series often up to 53.6 µM), for inactives: top-dose activity, negative = inhibition, usual class: inhibitors | actives 3.5% (n = 310,000) | AID 2546, 2010 | Drosophila S2 Gal4-VP16 UAS-luciferase, luminescence, 20 h;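 also: Gal4-VP16 expression switched on by copper sulfate through the metallothionein promoter; potency is read from the fitted curve at half-maximal effect; nearly all actives have a fitted effect of over 50% in size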
Active calls of the source: *. Unless noted, calls follow the shape of the dose curve; as a rule, active = well fitted curve in the direction sought with a large enough effect; inconclusive = small, poorly fitted or top-dose-only effect, or another doubt; inactive = no such curve, though single readings can be large; an effect the other way counts as inactive or inconclusive. Unless noted, % is scaled to controls: 0 for no effect and ±100 for the full control effect.

Results for CNC(=O)COC(=O)c1cc(-c2ccc(F)cc2)nc2ccccc12 ?
LDHA inh: 9

Results for O=C(Cc1cccs1)N1CCN(c2ncnc3c2nnn3-c2ccccc2)CC1 ?
LDHA inh: -3

Results for Cc1cccc(CNc2ccccc2C(N)=O)c1 ?
LDHA inh: 16

What do the screens show for `COC(=O)c1cc(S(=O)(=O)N(C)CC(=O)Nc2ccc(Cl)cc2C)cn1C`?
LDHA inh: 3

How did Cc1cccc(N(Cc2ccccc2)C(=O)c2cccc(S(=O)(=O)N3CC(C)OC(C)C3)c2)c1 (stereo unspecified) do in these assays?
IL-1B inflam inh: 6; TDP1 cell noCPT: 10µM*; LDHA inh: 0; DT40 TDP1 CPT: 12µM*

What do the screens show for `CCOc1ccc(Cl)cc1-c1cc(C(=O)NCc2cc(C(F)(F)F)cc(C(F)(F)F)c2)[nH]n1`?
IL-1B inflam inh: 0; TDP1 cell noCPT: inconclusive; LDHA inh: -2; DT40 TDP1 CPT: 23µM*

What do the screens show for `COCCN1C(=O)c2ccccc2NC1c1cc(OC)cc(OC)c1` (stereo unspecified)?
LDHA inh: -8

What do the screens show for `CCCC#Cc1ccc2c(c1)O[C@@H](CN(C)Cc1ccc3c(c1)OCO3)[C@H](C)CN([C@@H](C)CO)S2(=O)=O`?
IL-1B inflam inh: -3; TDP1 cell noCPT: 2.3µM*; LDHA inh: 2; DT40 TDP1 CPT: 7.3µM*

What do the screens show for `CCC(=O)N1N=C(c2c(-c3ccccc3)c3cc(C)ccc3[nH]c2=O)CC1c1ccco1` (stereo unspecified)?
LDHA inh: 4

Results for O=C(NC1CCN(Cc2cccc(C(F)(F)F)c2)CC1)C1CCCCC1 ?
LDHA inh: -1

Results for O=C(N/N=C/c1ccc([N+](=O)[O-])o1)C1CCCCC1 ?
LDHA inh: 4

Results for COCCCNC(=O)C[C@H]1C[C@H](C(=O)N2CCOCC2)[C@@]2(CCC3CCCC3)c3[nH]c4cc(CCC(=O)N(C)C)ccc4c3CCN2C1=O ?
IL-1B inflam inh: 18; TDP1 cell noCPT: -8%; LDHA inh: -10; DT40 TDP1 CPT: 0%

Results for c1ccc2c(N3CCCCC3)nc(N3CCCCC3)nc2c1 ?
IL-1B inflam inh: 4; RORgamma inh: inconclusive; TDP1 cell noCPT: inconclusive; LDHA inh: 0; DT40 TDP1 CPT: 18µM*; Gal4-VP16 FLuc: 5%

How did COc1[nH]c(/N=C/c2ccco2)c(C#N)c1C#N do in these assays?
TDP1 cell noCPT: inconclusive; LDHA inh: 2; DT40 TDP1 CPT: 16µM*

What do the screens show for `Cc1ccc(Cl)cc1N1CCN(C(=O)c2nn(C)c3c2CS(=O)(=O)c2ccccc2-3)CC1`?
TDP1 cell noCPT: 12µM*; LDHA inh: -10; DT40 TDP1 CPT: 21µM*

What do the screens show for `CN(C)C(C(=O)Nc1cc(Cl)cc(Cl)c1)c1ccccc1` (stereo unspecified)?
IL-1B inflam inh: inconclusive; RORgamma inh: 18%; TDP1 cell noCPT: inconclusive; LDHA inh: -2; DT40 TDP1 CPT: -3%; Gal4-VP16 FLuc: 4%

How did CC(=O)c1cn(CC(=O)Nc2ccccc2C)c2ccccc12 do in these assays?
IL-1B inflam inh: 14; RORgamma inh: inconclusive; TDP1 cell noCPT: 6.5µM*; LDHA inh: -7; DT40 TDP1 CPT: 8.2µM*; Gal4-VP16 FLuc: inconclusive

How did CC(=O)Nc1ccc(CNC2CCC(C(F)(F)F)CC2)cc1 (stereo unspecified) do in these assays?
LDHA inh: 5

Results for O=C(c1ccc(N2CCCCC2)c([N+](=O)[O-])c1)N(Cc1ccccc1)c1ccccn1 ?
IL-1B inflam inh: inconclusive; RORgamma inh: inconclusive; TDP1 cell noCPT: 18µM*; LDHA inh: -6; DT40 TDP1 CPT: 16µM*; Gal4-VP16 FLuc: -19%

What do the screens show for `CC1=CC(C)(C)NC(=S)N1c1ccc([N+](=O)[O-])cc1`?
IL-1B inflam inh: -2; TDP1 cell noCPT: 21µM*; LDHA inh: -1; DT40 TDP1 CPT: 29µM*

How did CCn1c(SCc2ccc(C(=O)Nc3cc(C)cc(C)c3)cc2)nnc1-c1ccncc1 do in these assays?
IL-1B inflam inh: -65*; RORgamma inh: 27%; TDP1 cell noCPT: inconclusive; LDHA inh: -5; DT40 TDP1 CPT: inconclusive; Gal4-VP16 FLuc: -2%

Results for COc1cccc(NC(=O)C(C)Nc2ccc3oc(C)nc3c2)c1 (stereo unspecified) ?
LDHA inh: 23

Results for CC(C)CNC(=O)COC(=O)c1cc(=O)c2cc(Cl)ccc2o1 ?
LDHA inh: -5

Results for CCn1cc(C(=O)O)c(=O)c2cnc(N3CCN(C(=S)NC(=O)c4ccc(Br)cc4)CC3)nc21 ?
IL-1B inflam inh: inconclusive; RORgamma inh: 0.56µM*; TDP1 cell noCPT: 0%; LDHA inh: -1; DT40 TDP1 CPT: 2%; Gal4-VP16 FLuc: -10%

How did CC1CCC2C(=O)N(c3ccc(NC4CCN(Cc5ccccc5)CC4)c([N+](=O)[O-])c3)C(=O)C2C1 (stereo unspecified) do in these assays?
IL-1B inflam inh: -13; RORgamma inh: 11%; TDP1 cell noCPT: 16µM*; LDHA inh: 0; DT40 TDP1 CPT: inconclusive; Gal4-VP16 FLuc: 3%

How did CCOc1cccc2cc(C(=O)NCc3ccc(Cl)cc3)c(=N)oc12 do in these assays?
IL-1B inflam inh: -65*; RORgamma inh: 6%; TDP1 cell noCPT: inconclusive; LDHA inh: 4; DT40 TDP1 CPT: inconclusive; Gal4-VP16 FLuc: -21%

Results for CCOc1ccc(SC(C(N)=O)c2ccccc2)cc1 (stereo unspecified) ?
LDHA inh: 5

How did CC(Sc1nc(N)cc(=O)[nH]1)C(=O)Nc1sc2c(c1C#N)CCCC2 (stereo unspecified) do in these assays?
IL-1B inflam inh: 44; RORgamma inh: 38%; TDP1 cell noCPT: 2.3µM*; LDHA inh: -2; DT40 TDP1 CPT: 2.3µM*; Gal4-VP16 FLuc: -18%

Results for Oc1ccc(/C=N/Nc2nc(-c3ccc(Cl)cc3)cc(C(F)(F)F)n2)cc1 ?
IL-1B inflam inh: -99*; RORgamma inh: 33%; TDP1 cell noCPT: inconclusive; LDHA inh: 2; DT40 TDP1 CPT: inconclusive; Gal4-VP16 FLuc: -28%

Screening data: PubChem, National Center for Advancing Translational Sciences (NCATS)
